# According to the supplement of paper PMC13094657:
# ± gives the standard deviation of the averaged measurements.
# Key:
# [1] = tested on: MDA-MB-231; assay: cell viability relative to vehicle unstimulated control (fraction); higher = more viable cells; details: pre-treatment time: 18 h then 24 h IFNg/TNF
# [2] = tested on: MDA-MB-231; assay: kynurenine production, fold change vs DMSO IFNg/TNF control; higher = more kynurenine produced (less inhibition); details: pre-treatment time: 18 h then 24 h IFNg/TNF
# Outline: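 MDA-MB-231 cells were seeded in 96-well plates at 7 × 10^4/well and, 24 h later, pre-treated for 18 h with each natural product in 0.1% DMSO. They were then stimulated for 24 h at 37°C with IFNγ (1 U/ml) and TNF (6.25 ng/ml). Supernatants were treated with trichloroacetic acid and p-dimethylaminobenzaldehyde and read at 492 nm against 0–100 μM standards. Kynurenine production is expressed as fold change over cytokine-stimulated vehicle wells on the same plate and, in the first screening round, averaged across duplicate plates.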
# 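Wherever cell viability relative to vehicle unstimulated control is given: viability of the cells left after supernatant collection, read with Deep Blue dye added for 4 h, as absorbance at 570 nm minus 600 nm.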
SMILES,cell viability [1],kynurenine production [2]
C[C@]1(OC(=O)/C=C/c2ccccc2)C[C@@H](O)[C@]2(O)C=CO[C@@H](O[C@@H]3O[C@H](CO)[C@@H](O)[C@H](O)[C@H]3O)[C@@H]21 [Harpagoside] (compound dose: 10 uM),0.987 ± 0.013,0.91 ± 0.17
COC(=O)C1=CO[C@@H](O[C@@H]2O[C@H](CO)[C@@H](O)[C@H](O)[C@H]2O)[C@H]2[C@@H]1[C@H](O)C[C@]2(C)OC(C)=O [Barlerin] (compound dose: 10 uM),1.01 ± 0.02,0.884 ± 0.11
CO[C@H]1O[C@@H]2O[C@@]3(C)CC[C@H]4[C@H](C)CC[C@@H]([C@H]1C)[C@@]24OO3 [Artemether] (compound dose: 10 uM),1 ± 0.11,0.37 ± 0.12
"CC(C)C12CCC(C)(CC1)O2 [1,4-Cineole] (compound dose: 10 uM)",0.907 ± 0.026,0.863 ± 0.11
CC(=O)O[C@H]1/C(CO)=C\C[C@H]2[C@@H](/C=C(/C)C(=O)[C@@]3(OC(C)=O)C[C@H](C)[C@H](OC(=O)c4ccccc4)[C@H]13)C2(C)C [Euphorbia factor L24] (compound dose: 10 uM),1.09 ± 0.022,0.911 ± 0.078
C[C@@H]1O[C@@H](O[C@H]2[C@H](Oc3cc(O)c4c(c3)O[C@H](c3ccc(O)cc3)CC4=O)O[C@H](CO)[C@@H](O)[C@@H]2O)[C@H](O)[C@H](O)[C@H]1O [Naringin] (compound dose: 10 uM),1.02 ± 0.015,1.15 ± 0.036
CC1(C)CCC2(CO)C(=C3C=CC4C5(C)CCC(OC6OC(COC7OC(CO)C(O)C(O)C7O)C(OC7OC(CO)C(O)C(O)C7O)C(O)C6O)CC5C(C)(CO)CC4(C)C3(C)CC2O)C1 (centres undefined) [Clinodiside A] (compound dose: 10 uM),0.918 ± 0.029,1.03 ± 0.2
